Counter-ions that a name gives are not always drawn.
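Note: viability read out with the CCK-8 kit in 96-well plates, screening a set of 303 compounds acting on lipid metabolism targets.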

The subject of one experiment is HCC1937. The experiment in a line: relative cell viability, compound alone, vs DMSO (fraction of DMSO control); higher = less growth inhibition. Particulars: 72 h.
`O=C(Nc1cnccc1Cl)N1CCN(Cc2ccc3c(c2)OC(F)(F)O3)CC1` showed a relative cell viability of 0.747.

Regarding `CC(C)(O)c1ccccc1CC[C@@H](SCC1(CC(=O)O)CC1)c1cccc(/C=C/c2ccc3ccc(Cl)cc3n2)c1` [Montelukast], the relative cell viability stood at 0.789.

In the case of `CC[C@H]1[C@@H](O)[C@@H]2[C@H](CC[C@]3(C)[C@@H]([C@H](C)CCC(=O)O)CC[C@@H]23)[C@@]2(C)CC[C@@H](O)C[C@@H]12` [Obeticholic Acid], the relative cell viability came out at 0.901.

Turning to `COc1cccc(-n2c(=O)[nH]c3cc(Cl)n(-c4ccc(-c5cccc(OC)c5O)cc4)c3c2=O)c1`, the relative cell viability was determined as 0.835.

The subject of another experiment is MDA-MB-231. Described as above. Particulars: 72 h.
Regarding `CCCc1c(-c2ccccc2)[nH]n(-c2ccccn2)c1=O` [APX-115 free base], the relative cell viability is 0.835.

As for `COc1c(/C=C/C(=O)c2ccc(O)cc2)ccc(O)c1CC=C(C)C`, the relative cell viability turned out to be 0.885.

As for `CN(C)CCOC(=O)COc1ccc(Cl)cc1` [Meclofenoxate hydrochloride], the relative cell viability amounted to 0.933.

`CN(CCOc1ccc(CC2SC(=O)NC2=O)cc1)c1ccccn1` (stereo not drawn) [Rosiglitazone]: the relative cell viability worked out at 0.969.

For the molecule `Fc1ccc(-c2c3cccc(C(F)(F)F)c3nn2Cc2ccc(F)cc2Cl)cc1`, the relative cell viability was found to be 0.816.

`CC(C)(C)N1C(=O)C(Nc2ccc(N3CCCCC3)cc2)=C(c2ccccc2)S1(=O)=O` gave a relative cell viability of 0.947.

`C/C=C(\CC[C@@H](C)[C@H]1CC[C@H]2[C@@H]3CC=C4C[C@@H](O)CC[C@]4(C)[C@H]3CC[C@]12C)C(C)C` [Fucosterol] had a relative cell viability of 0.968.

For `Cc1cc(=O)oc2c(O)c(O)ccc12` [7,8-Dihydroxy-4-methylcoumarin], the relative cell viability stood at 1.02.

Molecule `C[C@H](CCC(=O)O)[C@H]1CC[C@H]2[C@@H]3C[C@H](O)[C@@H]4C[C@H](O)CC[C@]4(C)[C@H]3CC[C@]12C` [Hyodeoxycholic acid] yielded a relative cell viability of 1.02.

For the molecule `CC1CC(OC(=O)C(O)c2ccccc2)CC(C)(C)C1` (stereo not drawn) [Cyclandelate], the relative cell viability is 0.825.

`Cc1nc2c([nH]1)c(=O)n(C)c(=O)n2Cc1ccco1` [Furafylline] showed a relative cell viability of 0.924.

Regarding `CC(C)=CCC(O)C1=CC(=O)c2c(O)ccc(O)c2C1=O` (single isomer, unassigned; (+)) [(+)-Shikonin], the relative cell viability worked out at 0.529.

Turning to `O=C(O)C(=O)Nc1sc2c(c1C(=O)O)CCNC2`, the relative cell viability was determined as 0.872.

The molecule `O=C(Nc1ccncc1)c1cc([N+](=O)[O-])ccc1Cl` came in with a relative cell viability of 0.831.

`O=C(NC1CCN(CCCCC2(C(=O)NCC(F)(F)F)c3ccccc3-c3ccccc32)CC1)c1ccccc1-c1ccc(C(F)(F)F)cc1` [Lomitapide] yielded a relative cell viability of 0.695.

Take `O=C(Nc1cccnc1)N1CCC(Cc2cccc(Oc3ccc(C(F)(F)F)cn3)c2)CC1`: the relative cell viability was 1.01.

`O=C1/C(=C/c2cccs2)CC/C1=C\c1cccs1` yielded a relative cell viability of 0.84.

On to `COc1ccc([C@@H]2OC[C@H]3[C@@H]2CO[C@@H]3c2ccc(O[C@@H]3O[C@H](CO)[C@@H](O)[C@H](O)[C@H]3O)c(OC)c2)cc1OC` [Forsythin], for which the relative cell viability was determined as 1.06.

In the case of `C=CC[S+]([O-])C[C@H](N)C(=O)O` (stereo partly drawn) [Alliin], the relative cell viability turned out to be 1.04.

For `CN(C)c1cccc(-c2c3c(=O)n(-c4ccccc4Cl)[nH]c3cc(=O)n2C)c1`, the relative cell viability turned out to be 0.974.

As to `Oc1ccc2c(c1)OCO2` [Sesamol], the relative cell viability was 0.831.

On to `CCC(CC)CC1(C(=O)Nc2ccccc2SC(=O)C(C)C)CCCCC1` [Dalcetrapib], for which the relative cell viability was 1.06.

Take `O=S(=O)(O)c1ccc2cc(N=Nc3cc(S(=O)(=O)O)c4cccnc4c3O)ccc2c1`: the relative cell viability was 0.851.

Regarding `COc1ccc(-c2coc3cc(OC)ccc3c2=O)cc1` [4',7-Dimethoxyisoflavone], the relative cell viability came to 0.693.

For `CCNC1(C(N)=O)CCN(c2ncnc3c2nc(-c2ccccc2Cl)n3-c2ccc(Cl)cc2)CC1` [Otenabant], the relative cell viability was found to be 0.915.

For the molecule `CC(c1cc2ccccc2s1)N(O)C(N)=O` (stereo not drawn) [Zileuton], the relative cell viability worked out at 0.906.

Take `O=C(NCCS(=O)(=O)c1ccc(C(F)(F)F)cn1)c1ccc(Cl)cc1`: the relative cell viability amounted to 0.901.

For the molecule `CCN(CC)c1ccc(C=NNC(=O)c2ccncc2)c(O)c1`, the relative cell viability turned out to be 0.624.

The molecule `CC(C)c1cc(C(C)C)c(CC(=O)NS(=O)(=O)Oc2c(C(C)C)cccc2C(C)C)c(C(C)C)c1` [Avasimibe] registered a relative cell viability of 0.832.

Consider `COc1cc(N2CCN(C)CC2)ccc1Nc1ncc2c(n1)N(C)c1ccccc1C(=O)N2`, for which the relative cell viability was 0.655.

`CC(C)=CCC[C@](C)(O[C@@H]1O[C@H](CO)[C@@H](O)[C@H](O)[C@H]1O)[C@H]1CC[C@]2(C)[C@@H]1[C@H](O)C[C@@H]1[C@@]3(C)CC[C@H](O[C@@H]4O[C@H](CO)[C@@H](O)[C@H](O)[C@H]4O[C@@H]4O[C@H](CO)[C@@H](O)[C@H](O)[C@H]4O)C(C)(C)[C@@H]3CC[C@]12C` [Ginsenoside Rd] showed a relative cell viability of 0.896.

On to `CCCCCCCCCCC[C@@H](C[C@@H]1OC(=O)[C@H]1CCCCCC)OC(=O)[C@H](CC(C)C)NC=O` [Orlistat], for which the relative cell viability was found to be 0.809.

In the case of `O=C(CCCCc1ccc2c(c1)OCO2)N1CCCCC1`, the relative cell viability was 0.838.

`COc1ccc(N(C(=O)Nc2c(C)cccc2C)c2cc(Nc3ccc(N4CCN(C)CC4)cc3)ncn2)c(OC)c1` gave a relative cell viability of 1.11.

Consider `CCCc1cc(-c2nc(-c3ccc(NS(C)(=O)=O)cc3)cs2)ccn1`, for which the relative cell viability was found to be 0.926.

The molecule `O=C(Nc1cnccc1Cl)N1CCN(Cc2ccc3c(c2)OC(F)(F)O3)CC1` registered a relative cell viability of 0.771.

Regarding `CC(C)(O)c1ccccc1CC[C@@H](SCC1(CC(=O)O)CC1)c1cccc(/C=C/c2ccc3ccc(Cl)cc3n2)c1` [Montelukast], the relative cell viability turned out to be 0.857.

For the molecule `CC[C@H]1[C@@H](O)[C@@H]2[C@H](CC[C@]3(C)[C@@H]([C@H](C)CCC(=O)O)CC[C@@H]23)[C@@]2(C)CC[C@@H](O)C[C@@H]12` [Obeticholic Acid], the relative cell viability stood at 0.856.

For the molecule `COc1cccc(-n2c(=O)[nH]c3cc(Cl)n(-c4ccc(-c5cccc(OC)c5O)cc4)c3c2=O)c1`, the relative cell viability turned out to be 0.903.

(Values after the supplement of paper PMC9492666.)
